In PubChem BioAssay (Tox21):
Records with an inconclusive call do not appear. The source made the active and inactive calls. Unless noted, calls follow the shape of the dose curve; as a rule, active = well fitted curve in the direction sought with a large enough effect in the repeat runs; inconclusive = weak or mixed curves; inactive = no such curve, though single readings can be large; an effect the other way counts as inactive or inconclusive.

How the values were obtained:
[1] = qHTS assay to identify small molecule antagonists of the estrogen related receptor (ERR) signaling pathway from Tox21 library - cell viability counter screen (AID 1224834); also: nearly all actives have a fitted effect of over 30% in size
How it was run: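 CellTiter-Fluor fluorescence, read after 30 min at 37 C, measures viability of ERR cells. Cells plated at 2,000/well and incubated 6 h before pin-tool compound addition, then exposed 17.5 hours at 37 C.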

[2] = biological target: Luciferin 4-monooxygenase (Photinus pyralis) (UniProt P08659); experiment: qHTS assay to identify small molecule inhibitors of firefly luciferase (AID 1224835); also: nearly all actives have a fitted effect of over 25% in size; also: potency is read from the fitted curve at half-maximal effect
How it was run: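 Inhibition of purified Photinus luciferase is measured by luminescence. Substrate levels (D-luciferin, ATP) sit at their KM values. Each compound is tested in a concentration series.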

[3] = qHTS assay to identify small molecule agonists of the constitutive androstane receptor (CAR) signaling pathway - cell viability counter screen (AID 1224836); also: nearly all actives have a fitted effect of over 45% in size
How it was run: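 Viability read-out: CellTiter-Fluor fluorescence after 23 h compound exposure at 37 C/5% CO2 in double-stable HepG2-CYP2B6-hCAR cells, with PK11195 present at 0.75 uM final; compounds tested in 15-point titration.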

[4] = qHTS assay to identify small molecule antagonists of the constitutive androstane receptor (CAR) signaling pathway - cell viability counter screen (AID 1224837); also: nearly all actives have a fitted effect of over 45% in size
How it was run: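 Cytotoxicity counter-screen: CellTiter-Fluor fluorescence after 23 h compound exposure (15-point qHTS) in double-stable HepG2-CYP2B6-hCAR cells, with 50 nM CITCO added.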

[5] = biological target: Nuclear receptor subfamily 1 group I member 3 (Homo sapiens) (UniProt Q14994); experiment: qHTS assay to identify small molecule antagonists of the constitutive androstane receptor (CAR) signaling pathway (AID 1224838);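 also: HepG2 cells stably expressing hCAR with CYP2B6 luciferase reporter stimulated by CITCO; nearly all actives have a fitted effect of over 40% in size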
How it was run: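 Antagonism measured as luciferase signal (ONE-Glo, 30 min, room temperature) in CAR-stimulated cells: HepG2-CYP2B6-hCAR double-stable line exposed 24 hr at 37 C to compound in a 15-point series plus 50 nM CITCO.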

[6] = biological target: Nuclear receptor subfamily 1 group I member 3 (Homo sapiens) (UniProt Q14994); experiment: qHTS assay to identify small molecule agonists of the constitutive androstane receptor (CAR) signaling pathway (AID 1224839); also: nearly all actives have a fitted effect of over 15% in size; also: potency is read from the fitted curve at half-maximal effect;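 as to activation: HepG2 cells stably carrying human CAR and a CYP2B6 luciferase reporter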
How it was run: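 Luminescence read-out (ONE-Glo, 30 min, room temperature) from double-stable HepG2-CYP2B6-hCAR cells exposed 24 h to 15-point compound series in presence of 0.75 uM PK11195 final.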

[7] = qHTS assay to identify small molecule antagonists of the estrogen related receptor signaling pathway with the pleiotropic PPARgamma coactivator (PGC) from Tox21 10K library - cell viability counter screen (AID 1224840; active = well fitted cell-killing curve with a large enough effect in the repeat runs, not every such curve was filed as active; also: nearly all actives have a fitted effect of over 40% in size)
How it was run: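 Counter-screen for cytotoxicity: after 17.5 h compound exposure at 37 C, CellTiter-Fluor reagent added to PGC/ERR cells for 30 min and fluorescence read. Cells were seeded at 2,000 per well 6 h before dosing.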

[8] = biological target: Thyrotropin receptor (Homo sapiens) (UniProt P16473); experiment: qHTS assay to identify small molecule agonists of the thyroid stimulating hormone receptor (TSHR) signaling pathway (AID 1224843; calls by dose curve; also: nearly all actives have a fitted effect of over 45% in size)
How it was run: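 Agonist activity read as cAMP rise via d2/cryptate HTRF competition, 1 h room-temperature detection, in HEK293 cells expressing TSHR. Fifteen-point titrations, each run in triplicate, with a 30 min room-temperature incubation beforehand.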

[9] = qHTS assay to identify small molecule agonists of H2AX (AID 1224845; active = well fitted activation curve with a large enough effect in the signal ratio in the repeat runs, not every such curve was filed as active; the % refers to the signal ratio)
How it was run: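 Phospho-H2AX Ser139 measured by HTRF (ex 320 nm; em 665 and 620 nm) after 24 hr antibody incubation. Compounds, 15 concentrations, 0.76% DMSO, were applied to CHO-K1 cells for 3hr at 37C before lysis.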

[10] = qHTS assay to identify small molecule agonists of the hypoxia (HIF-1) signaling pathway (AID 1224846; active = well fitted activation curve with a large enough effect in the signal ratio in the repeat runs, not every such curve was filed as active; the % refers to the signal ratio)
How it was run: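 Compounds added to ME-180 cells carrying hypoxia-response-element beta-lactamase reporter (0.5% dialyzed FBS, 5 h preplating), 17 h at 37C; agonist activity detected by CCF4-AM B/G FRET read-out.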

[11] = qHTS assay to identify small molecule agonists of H2AX - cell viability counter screen (AID 1224847; calls by dose curve;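 also: wild-type CHO-K1 cells; top concentration of the series differs between compounds; nearly all actives have a fitted effect of over 30% in size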)
How it was run: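 CHO-K1 wt, 1000 cells/well, o/n 37C; cpds 15 conc, 3 h 37C, 0.76% DMSO; CellTiter-Glo, 30 min RT, luminescence.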

[12] = qHTS RealTime-Glo MT Cell Viability Assay in HepG2 cells - 24 hour (AID 1224867); also: nearly all actives have a fitted effect of over 50% in size
How it was run: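 Cells + NanoLuc/prosubstrate dispensed (600 cells/well) → 5 h at 37 C/5% CO2 → compounds in DMSO transferred → 40 h incubation at 37 C, luminescence read at 0, 8, 16, 24, 32, 40 h.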

[13] = qHTS RealTime-Glo MT Cell Viability Assay in HEK293 cells - 32 hour (AID 1224868); also: top concentration of the series differs between compounds; nearly all actives have a fitted effect of over 50% in size
How it was run: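 Tox21 10K qHTS, HEK293, 600 cells/well, RealTime-Glo reagent co-dispensed with cells; 5 h preincubation, compound by pintool, 37 C, luminescence at 0–40 h.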

[14] = qHTS assay to identify small molecule agonists of the hypoxia (HIF-1) signaling pathway - cell viability counter screen (AID 1224844; calls by dose curve; also: nearly all actives have a fitted effect of over 50% in size)
How it was run: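 Cytotoxicity measured by CellTiter-Glo ATP luminescence in the wells also read for beta-lactamase signal. Cells were HRE-bla ME-180 (2,000/well, 0.5% dialyzed FBS), exposed to compounds for 17 h at 37C.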

[15] = A CellTox Green Cytotoxicity Assay to monitor cytotoxicity in HEK293 cells - 0 hour (AID 1224869); also: nearly all actives have a fitted effect of over 50% in size
How it was run: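 Fluorescence from a DNA-binding dye excluded by viable cells was measured repeatedly in the same HEK293 wells (600 cells/well) during continuous compound exposure at 37 C. Each assay gives one read point: 0, 8, 16, 24, 32 or 40 h.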

[16] = qHTS assay to identify small molecule antagonists of the estrogen related receptor signaling pathway with the pleiotropic PPARgamma coactivator (PGC) from Tox21 10K library (AID 1224841; call rule not given here)
How it was run: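 Luminescence (One-Glo, 30 min at room temperature) after 18 h compound treatment at 37 C of PGC/ERR reporter cells plated at 2,000 cells/well and settled 6 h beforehand.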

[17] = qHTS assay to identify small molecule agonists of the estrogen related receptor signaling pathway with the pleiotropic PPARgamma coactivator (PGC) from Tox21 10K library (AID 1224842); also: nearly all actives have a fitted effect of over 15% in size
How it was run: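 Luminescence from One-Glo (30 min, room temperature) measured after PGC/ERR cells had 18 h at 37 C with pinned compound (23 nL in DMSO). Cells had been seeded at 2,000 per well and pre-incubated 6 h.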

[18] = qHTS assay to identify small molecule antagonists of the estrogen related receptor (ERR) signaling pathway from Tox21 library (AID 1224848); also: nearly all actives have a fitted effect of over 50% in size
How it was run: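 Luciferase luminescence (ONE-Glo, 30 min room temperature) was the read-out. Cells of the NTP-supplied ERR line, 2,000 per well, were given 6 h at 37 C before compound addition in DMSO and 18 h exposure at 37 C.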

[19] = qHTS assay to identify small molecule agonists of the estrogen related receptor (ERR) signaling pathway from Tox21 library (AID 1224849; calls by dose curve; also: nearly all actives have a fitted effect of over 15% in size); conditions: ERR reporter cell line, ONE-Glo luciferase, 18 h; at 92.4 µM (top of the series) unless noted
How it was run: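 Luminescent agonist read-out (One-Glo, 30-minute room-temperature incubation) following 18-hour compound treatment at 37 C of the ERR cell line, which had been plated 6 hours before dosing.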
% is scaled to controls: 0 for no effect and ±100 for the full control effect.

Sequence of Luciferin 4-monooxygenase (Photinus pyralis) (P08659 whole entry, looked up): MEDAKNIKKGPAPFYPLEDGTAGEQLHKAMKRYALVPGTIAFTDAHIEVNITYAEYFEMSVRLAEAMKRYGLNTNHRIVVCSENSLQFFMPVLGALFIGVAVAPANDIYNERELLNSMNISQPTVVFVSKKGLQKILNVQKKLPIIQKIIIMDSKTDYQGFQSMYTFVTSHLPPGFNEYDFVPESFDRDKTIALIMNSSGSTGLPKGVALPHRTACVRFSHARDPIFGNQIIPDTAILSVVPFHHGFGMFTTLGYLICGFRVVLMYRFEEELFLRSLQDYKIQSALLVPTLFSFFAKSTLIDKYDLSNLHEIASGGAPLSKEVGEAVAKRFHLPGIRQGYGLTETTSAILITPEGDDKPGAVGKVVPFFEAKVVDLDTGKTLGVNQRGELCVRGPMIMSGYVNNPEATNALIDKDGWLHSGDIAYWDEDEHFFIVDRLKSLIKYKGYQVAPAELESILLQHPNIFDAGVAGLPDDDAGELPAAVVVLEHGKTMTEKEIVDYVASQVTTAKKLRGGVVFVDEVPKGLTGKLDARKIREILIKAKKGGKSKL
Sequence of Nuclear receptor subfamily 1 group I member 3 (Homo sapiens) (Q14994 whole entry, looked up): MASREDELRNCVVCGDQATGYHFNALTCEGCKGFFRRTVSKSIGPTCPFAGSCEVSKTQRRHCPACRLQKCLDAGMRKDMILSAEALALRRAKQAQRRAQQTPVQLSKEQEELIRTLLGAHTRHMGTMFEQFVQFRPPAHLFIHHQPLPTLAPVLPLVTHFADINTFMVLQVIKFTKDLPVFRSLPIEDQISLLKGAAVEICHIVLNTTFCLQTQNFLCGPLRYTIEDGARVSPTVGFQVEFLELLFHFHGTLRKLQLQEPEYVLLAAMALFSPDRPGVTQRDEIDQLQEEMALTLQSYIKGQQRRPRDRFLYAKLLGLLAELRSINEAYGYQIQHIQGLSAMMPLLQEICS
Sequence of Thyrotropin receptor (Homo sapiens) (P16473 whole entry, looked up): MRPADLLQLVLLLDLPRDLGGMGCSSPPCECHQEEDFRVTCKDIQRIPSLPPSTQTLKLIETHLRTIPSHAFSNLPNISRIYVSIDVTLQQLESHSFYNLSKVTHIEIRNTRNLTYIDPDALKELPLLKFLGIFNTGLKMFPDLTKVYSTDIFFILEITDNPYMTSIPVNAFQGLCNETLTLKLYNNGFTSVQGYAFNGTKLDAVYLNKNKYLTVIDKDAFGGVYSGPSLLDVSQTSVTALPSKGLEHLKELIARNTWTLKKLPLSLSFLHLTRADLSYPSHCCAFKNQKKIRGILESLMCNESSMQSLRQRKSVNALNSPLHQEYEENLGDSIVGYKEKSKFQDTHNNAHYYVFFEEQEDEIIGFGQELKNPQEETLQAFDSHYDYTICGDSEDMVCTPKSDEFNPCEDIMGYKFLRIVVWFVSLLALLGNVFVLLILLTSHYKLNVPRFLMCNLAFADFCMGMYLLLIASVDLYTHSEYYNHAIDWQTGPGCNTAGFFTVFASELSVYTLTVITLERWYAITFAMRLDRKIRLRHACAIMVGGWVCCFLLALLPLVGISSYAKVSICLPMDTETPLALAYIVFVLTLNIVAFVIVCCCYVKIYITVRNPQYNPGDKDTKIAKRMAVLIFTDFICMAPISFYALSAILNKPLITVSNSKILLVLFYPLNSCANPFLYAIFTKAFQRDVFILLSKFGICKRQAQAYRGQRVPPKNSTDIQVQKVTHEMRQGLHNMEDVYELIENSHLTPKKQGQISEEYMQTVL

O=C(O)c1cccc(C(=O)O)c1C(=O)O
inactive: Potency [1] | Potency [2] | Potency [3] | Potency [4] | Potency [5] | Potency [6] | Potency [7] | Potency [8] | Potency [9] | outcome [10] | Potency [11] | outcome [12] | Potency [13]

CCOC(=O)CC(O)(CC(=O)OCC)C(=O)OCC
inactive: Potency [1] | Potency [2] | Potency [3] | Potency [4] | Potency [5] | Potency [7] | Potency [8] | Potency [14] | Potency [9] | outcome [10] | Potency [11] | outcome [12]

CC(C)=CCC/C(C)=C/C=N/O
inactive: Potency [1] | Potency [2] | Potency [3] | Potency [4] | Potency [5] | Potency [6] | Potency [7] | Potency [8] | Potency [9] | outcome [10] | Potency [11] | outcome [12] | Potency [13] | Potency [15]

CC(C)=CCCC(C)C=O (configuration not stated)
inactive: Potency [1] | Potency [2] | Potency [3] | Potency [4] | Potency [5] | Potency [7] | Potency [8] | Potency [14] | Potency [9] | Potency [11] | outcome [12] | Potency [15]

O=C(OCCOCCOCCOC(=O)c1ccccc1)c1ccccc1
inactive: Potency [1] | Potency [2] | Potency [3] | Potency [4] | Potency [5] | Potency [6] | Potency [7] | Potency [14] | Potency [9] | outcome [10] | outcome [12] | Potency [13] | Potency [15]

O=[N+]([O-])c1ccc(Cl)cc1Cl
inactive: Potency [1] | Potency [2] | Potency [3] | Potency [4] | Potency [5] | Potency [7] | Potency [8] | Potency [14] | Potency [9] | outcome [10] | Potency [11] | outcome [12] | Potency [13]

OCCOc1cccc(OCCO)c1
inactive: Potency [1] | Potency [2] | Potency [3] | Potency [4] | Potency [5] | Potency [7] | Potency [16] | Potency [17] | Potency [8] | Potency [14] | Potency [9] | outcome [10] | Potency [11] | Potency [18] | activity change, positive = activation [19] 0.271% | outcome [12] | Potency [15]

NC(=O)c1ccccc1
inactive: Potency [1] | Potency [2] | Potency [3] | Potency [4] | Potency [5] | Potency [6] | Potency [8] | Potency [14] | Potency [9] | Potency [11] | outcome [12] | Potency [13] | Potency [15]

CC(CN=Cc1ccccc1O)N=Cc1ccccc1O (configuration not stated)
inactive: Potency [1] | Potency [2] | Potency [3] | Potency [4] | Potency [5] | Potency [6] | Potency [7] | Potency [14] | Potency [9] | outcome [10] | Potency [11] | outcome [12] | Potency [15]

CC(C)(O)C(=O)O
inactive: Potency [1] | Potency [2] | Potency [3] | Potency [4] | Potency [5] | Potency [6] | Potency [7] | Potency [14] | Potency [9] | Potency [11] | outcome [12] | Potency [13]

SCCOCCOCCS
inactive: Potency [1] | Potency [2] | Potency [3] | Potency [4] | Potency [5] | Potency [6] | Potency [7] | outcome [10] | Potency [11] | outcome [12] | Potency [13] | Potency [15]

O=C(O)c1ccccc1-n1cc(C(=O)O)c(=O)c2cc(Nc3c(F)cc(F)cc3Cl)c(Cl)cc21
inactive: Potency [1] | Potency [2] | Potency [3] | Potency [4] | Potency [5] | Potency [7] | Potency [8] | Potency [14] | Potency [9] | outcome [10] | outcome [12] | Potency [13]

C(/C=C/C=C/Nc1ccccc1)=Nc1ccccc1
inactive: Potency [1] | Potency [2] | Potency [3] | Potency [4] | Potency [5] | Potency [6] | Potency [7] | Potency [14] | Potency [9] | Potency [11] | outcome [12] | Potency [13] | Potency [15]

Cc1cc(N)n(-c2ccccc2)n1
inactive: Potency [1] | Potency [2] | Potency [3] | Potency [4] | Potency [5] | Potency [7] | Potency [16] | Potency [17] | Potency [8] | Potency [14] | Potency [9] | outcome [10] | Potency [11] | Potency [18] | outcome [12] | Potency [13]

N#Cc1ccc(CC(=O)c2cccc(C(F)(F)F)c2)cc1
inactive: Potency [1] | Potency [2] | Potency [3] | Potency [4] | Potency [5] | Potency [7] | Potency [17] | Potency [9] | outcome [10] | Potency [11] | activity change, positive = activation [19] -29.1% | outcome [12]

Cc1ccc(S(=O)(=O)NC(=O)NC2CCCC2)cc1
inactive: Potency [1] | Potency [2] | Potency [3] | Potency [4] | Potency [5] | Potency [7] | Potency [8] | Potency [14] | Potency [9] | outcome [10] | Potency [11] | outcome [12] | Potency [13]

CCCc1nc(C)c2c(=O)[nH]c(-c3cc(S(=O)(=O)N4CCN(CC)CC4)ccc3OCC)nn12
inactive: Potency [1] | Potency [2] | Potency [3] | Potency [4] | Potency [5] | Potency [6] | Potency [7] | Potency [14] | Potency [9] | outcome [10] | Potency [11] | outcome [12] | Potency [15]

CCC(=O)O[C@]1(C(=O)COC)[C@@H](C)C[C@H]2[C@@H]3CCC4=CC(=O)C=C[C@]4(C)C3(F)[C@@H](O)C[C@@]21C (some centres not stated)
inactive: Potency [1] | Potency [2] | Potency [3] | Potency [4] | Potency [5] | Potency [7] | Potency [16] | Potency [17] | Potency [8] | Potency [9] | outcome [10] | Potency [18] | activity change, positive = activation [19] -12.4% [at 42.5 µM] | outcome [12] | Potency [13] | Potency [15]

c1ccc(-c2ccc(-c3ccccc3)cc2)cc1
inactive: viability change, negative = cytotoxic [1] 0.464% [at 19 µM] | viability change, negative = cytotoxic [3] 4.23% [at 19 µM] | activity change, negative = cytotoxicity [4] -2.21% [at 19 µM] | activity, negative = inhibition [5] 139% [at 19 µM] | viability change, negative = cytotoxic [7] 3.19% [at 19 µM] | activation (H2AX phosphorylation) [9] -0.824% [at 31.6 µM] | activation [10] -1.07% [at 15.8 µM] | activity change, negative = cytotoxicity [11] -0.782% [at 31.6 µM] | activity change, negative = cytotoxicity [12] 1.53% [at 15.8 µM] | activity change, negative = cytotoxic [13] 0.807% [at 15.8 µM] | cytotoxicity [15] -5.7% [at 15.8 µM]
active: Potency [2] 0.82 µM | Potency [6] 3.53 µM
